Measured values as given in article PMC5540273 (PLoS ONE, 2017).

How the values were obtained:
Conditions in all cases: concentration: 1 μM, replicates: in singlicate; n = 1
LOK = tested on: T1, LOK
T1 construct: gene STK10

LRRK2 = tested on: LRRK2
LTK = tested on: LTK
LYN = tested on: LYN
LZK = tested on: T2, LZK
T2 construct: gene MAP3K13

MAK = tested on: MAK
MAP3K15 = tested on: MAP3K15
MAP3K1 = tested on: MAP3K1
MAP3K2 = tested on: MAP3K2
MAP3K3 = tested on: MAP3K3
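Note: KINOMEscan kinase panel screen.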

Row | Structure (SMILES) | %Inh (LOK) | %Inh (LRRK2) | %Inh (LTK) | %Inh (LYN) | %Inh (LZK) | %Inh (MAK) | %Inh (MAP3K15) | %Inh (MAP3K1) | %Inh (MAP3K2) | %Inh (MAP3K3)
1 | COc1cc2nccc(Nc3cccc(Oc4ccccc4)c3)c2cc1OC.Cl [GW284543] | 0% | 48% | 0% | 0% | 0% | 12% | 0% | 0% | 0% | 0%
2 | CCS(=O)c1ccc(-c2coc3ccc(-c4nnc(C)o4)cc23)cc1 (centres unmarked) | 17% | 5% | 0% | 0% | 34% | 15% | 0% | 3% | 8% | 20%
3 | COc1ccc(CNC(=O)NC2CCN(c3ccnc(Nc4ccc(F)cc4)n3)C2)cc1 (centres unmarked) [GSK1379706] | 0% | 23% | 15% | 0% | 71% | 30% | 12% | 2% | 0% | 0%
4 | COc1cc(Nc2nccc(N3CCC(NC(=O)C(C)c4ccc(Cl)cc4)C3)n2)cc(OC)c1OC (centres unmarked) [GSK1379757] | 0% | 0% | 28% | 0% | 0% | 17% | 0% | 1% | 0% | 0%
5 | COc1ccc(Nc2nccc(N3CCC(NS(=O)(=O)c4ccc(NC(C)=O)cc4)C3)n2)cc1 (centres unmarked) [GSK1379729] | 14% | 28% | 8% | 3% | 0% | 30% | 11% | 15% | 0% | 0%
6 | O=C1NC(=O)C(c2ccccc2)=C1Nc1cccc(O)c1 [SB-390534] | 23% | 0% | 1% | 0% | 0% | 26% | 17% | 0% | 4% | 49%
7 | COc1cccc(C2=C(N(C)c3ccccc3)C(=O)NC2=O)c1 [SB-334865] | 0% | 0% | 0% | 0% | 32% | 24% | 0% | 1% | 4% | 0%
8 | COc1cc2ncn(-c3cc(OCc4ccncc4)c(C(N)=O)s3)c2cc1OC [GSK336313] | 0% | 0% | 2% | 0% | 0% | 23% | 11% | 25% | 0% | 0%
9 | CCC(=O)c1c(-c2ccccc2)c2cc(Cl)ccc2c(=O)n1Cc1cc(S(C)(=O)=O)n(CC(F)F)n1 | 0% | 0% | 0% | 0% | 0% | 14% | 2% | 0% | 0% | 0%
10 | O=C(NCCNc1ccnc(Nc2ccc(F)cc2)n1)Nc1ccc2c(c1)OCO2 [GSK1379882] | 0% | 0% | 0% | 0% | 0% | 30% | 0% | 1% | 0% | 0%
11 | Cc1ccc(-c2ccc3c(ccc4sc5c(c43)NC[C@@H](C)N=C5N(C)C)n2)cn1 | 0% | 0% | 0% | 0% | 0% | 17% | 0% | 0% | 0% | 0%
12 | Cc1nc(N(C)[C@H]2CN(C(=O)CC#N)CC[C@H]2C)c2cc[nH]c2n1 | 0% | 0% | 0% | 0% | 0% | 9% | 0% | 10% | 10% | 7%
13 | Cc1cccc(-c2cc(-c3c[nH]nc3-c3ccccn3)ccn2)c1 [GW679395] | 0% | 10% | 4% | 0% | 12% | 33% | 0% | 5% | 6% | 0%
14 | COc1ccc(-c2coc3ccc(-c4nnc(SCc5cccc(C#N)c5)o4)cc23)cc1 | 4% | 0% | 0% | 0% | 9% | 36% | 0% | 7% | 24% | 12%
15 | COC(=O)c1c(-c2ccccc2)c2cc(Br)ccc2c(=O)n1Cc1ccc(NC(=O)CCC(=O)O)cc1 | 20% | 4% | 3% | 8% | 4% | 8% | 18% | 12% | 0% | 18%
16 | O=C(Nc1n[nH]c2cc(-c3ccccc3F)ccc12)C1CC1 [SB-733371] | 1% | 0% | 0% | 0% | 0% | 0% | 32% | 0% | 0% | 22%
17 | Nc1ncnc2c1ncn2-c1ccc(Cl)cc1 [AH2635] | 0% | 0% | 14% | 0% | 27% | 8% | 0% | 0% | 0% | 0%
18 | O=C(Nc1n[nH]c2nc(-c3ccccc3)c(Cl)cc12)C1CC1 [SB-734909] | 21% | 0% | 0% | 0% | 0% | 3% | 60% | 37% | 14% | 33%

Row | Structure (SMILES) | %Inh (LOK) | %Inh (LRRK2) | %Inh (LTK) | %Inh (LYN) | %Inh (LZK) | %Inh (MAK) | %Inh (MAP3K15) | %Inh (MAP3K1) | %Inh (MAP3K2) | %Inh (MAP3K3)
19 | CCC(=O)c1c(-c2ccccc2)c2cc(Cl)ccc2c(=O)n1Cc1cc(C(=O)NC2CC2)n(C)n1 | 19% | 3% | 16% | 0% | 31% | 32% | 11% | 9% | 10% | 12%
20 | Cc1nn2c(=O)cc(N3CCOCC3)nc2n1Cc1cccc(Cl)c1Cl [GSK2342769] | 0% | 22% | 0% | 0% | 0% | 20% | 9% | 17% | 16% | 0%
21 | CCCC(=O)Nc1n[nH]c2ncc(-c3cccc4ccccc34)cc12 [SB-642057] | 0% | 0% | 0% | 0% | 0% | 22% | 0% | 7% | 2% | 0%
22 | CCn1c(-c2nonc2N)nc2ccccc21 [SB-693162/GW549034] | 11% | 83% | 4% | 0% | 55% | 0% | 54% | 46% | 25% | 31%
23 | O=c1cc(N2CCOCC2)nc2n(Cc3ccc(F)c(Cl)c3)ccn12 [GSK2297099] | 0% | 0% | 0% | 2% | 0% | 28% | 0% | 4% | 10% | 0%
24 | COc1cccc(C2=C(Nc3cccc(C(=O)O)c3)C(=O)NC2=O)c1 [SB-390770] | 22% | 27% | 32% | 0% | 0% | 33% | 1% | 25% | 0% | 3%
25 | OCCCNc1nccc(-c2c(-c3cccc(C(F)(F)F)c3)nn3cc(C(F)(F)F)ccc23)n1 [GW630813] | 0% | 0% | 4% | 0% | 43% | 16% | 0% | 0% | 0% | 0%
26 | Nc1n[nH]c2ncc(-c3ccccc3)cc12 [SB-517081] | 0% | 0% | 0% | 0% | 0% | 17% | 0% | 6% | 15% | 0%
27 | CCC(=O)c1c(-c2ccccc2)c2cc(Cl)ccc2c(=O)n1Cc1cc(S(C)(=O)=O)n(CC(N)=O)n1 | 0% | 8% | 0% | 7% | 0% | 15% | 0% | 0% | 0% | 0%
28 | O=C(NCc1cccs1)c1cc(C(=O)c2c(Cl)cccc2Cl)c[nH]1 [GW823670] | 21% | 0% | 11% | 1% | 0% | 0% | 0% | 0% | 0% | 0%
29 | Cc1ccc(Oc2ccc(Nc3ncnc4cc[nH]c34)cc2C)cn1 | 1% | 0% | 0% | 0% | 40% | 25% | 38% | 0% | 4% | 30%
30 | Nc1nc(-c2ccccc2F)c(-c2ccnc3ccccc23)s1 [GW560459] | 0% | 8% | 22% | 0% | 30% | 23% | 0% | 3% | 0% | 0%
31 | Nc1ncnc2c1ncn2-c1cccc2ccccc12 [SKF-97184] | 3% | 4% | 0% | 15% | 34% | 30% | 9% | 5% | 18% | 0%
32 | COc1cc2ncn(-c3cc(OCc4ccc(S(C)(=O)=O)cc4)c(C(N)=O)s3)c2cc1OC [GW869979] | 20% | 29% | 0% | 26% | 3% | 0% | 0% | 8% | 9% | 0%
33 | Cc1ccccc1COc1cc(-n2cnc3cc(Cl)ccc32)sc1C(N)=O [GW813349] | 46% | 82% | 9% | 33% | 0% | 0% | 1% | 32% | 5% | 11%
34 | COc1cc(Nc2ccnc3ccc(C(F)(F)F)cc23)cc(OC)c1OC [GW577382] | 18% | 27% | 0% | 25% | 30% | 12% | 3% | 4% | 0% | 0%
35 | CCc1nc(-c2cccc(C)c2)c(-c2ccncc2)s1 | 0% | 0% | 0% | 12% | 0% | 0% | 0% | 0% | 0% | 0%
